Compound activity from PubChem BioAssay.
A selection: hits, their analogues and other compounds. The true share with any hit is near 9.2%.
Rab9 promoter act = activators of Rab9 promoter. hit rate 2.8% among 320,000. Potency, µM (highest dose often 9.22 µM), actives largely listed as activators. Huh7 Rab9 promoter-luciferase reporter, luminescence, 24 h. AID 485297; note: nearly all actives have a fitted effect of over 60% in size
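Measured in stably transfected Huh7 cells bearing a Rab9 promoter–luciferase construct: 24 h compound treatment at 37 °C, followed by luminescence detection.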
FLuc modulator = counter-screen for miR-21 project: firefly luciferase inhibitors or activators | P08659 | Potency, µM (series often up to 57.5 µM), actives largely listed as inhibitors | hit rate 6.9% among 360,000 | purified FLuc, Km substrates, luminescence inhibition; note: nearly all actives have a fitted effect of over 55% in size
Target sequence (P08659 whole entry, looked up): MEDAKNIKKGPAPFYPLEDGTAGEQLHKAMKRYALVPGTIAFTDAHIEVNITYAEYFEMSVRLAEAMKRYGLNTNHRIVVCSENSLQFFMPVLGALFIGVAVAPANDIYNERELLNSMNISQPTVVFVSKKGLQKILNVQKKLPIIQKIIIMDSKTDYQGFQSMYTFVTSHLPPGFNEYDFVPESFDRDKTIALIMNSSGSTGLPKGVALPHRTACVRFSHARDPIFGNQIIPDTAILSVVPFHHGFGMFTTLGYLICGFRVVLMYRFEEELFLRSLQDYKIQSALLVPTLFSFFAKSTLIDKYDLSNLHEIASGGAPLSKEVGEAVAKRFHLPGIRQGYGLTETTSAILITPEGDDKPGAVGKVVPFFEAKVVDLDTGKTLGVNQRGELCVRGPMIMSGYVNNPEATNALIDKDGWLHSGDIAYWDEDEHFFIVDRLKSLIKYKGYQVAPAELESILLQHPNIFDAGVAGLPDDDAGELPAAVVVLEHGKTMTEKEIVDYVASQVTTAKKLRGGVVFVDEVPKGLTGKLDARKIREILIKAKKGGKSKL
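Purified P. pyralis luciferase (10nM final) with 10uM D-luciferin and 10uM ATP (Km levels) in 50mM Tris acetate pH 7.5, 10mM Mg acetate, 0.01% Tween-20, 0.05% BSA; qHTS 6-point titration, ~60 µM downward; luminescence read.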
ELG1 DNA repair = blocks ELG1-dependent DNA repair in HEK293T cells. HEK293T ELG1-luciferase reporter, luminescence, 16 h; DNA damage induced by 5-fluorouridine. Potency, µM (series often up to 46.1 µM), most hits filed as inhibitors. hit rate 2.3% among 330,000; note: nearly all actives have a fitted effect of over 55% in size
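HEK293T cells expressing luciferase-tagged ELG1 (2,000/well) received 5-Fluorouridine plus compound or DMSO for 16 hr at 37 °C. Luciferase was read by ONE-Glo luminescence after 30 min at room temperature.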
ELG1 genotoxic = inducers of genotoxicity in HEK293T ELG1-luciferase cells. HEK293T ELG1-luciferase reporter, luminescence, 16 h. Potency, µM (titrated, usually from 46 µM), hits mostly activators. hit rate 1.3% among 330,000. AID 504466; note: nearly all actives have a fitted effect of over 60% in size
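Quantitative HTS format in 1536-well plates. HEK293T ELG1-luciferase reporter cells receive test compound and are incubated 16 hr at 37 °C, 5% CO2; ONE-Glo added, 30 min room temperature, then luminescence read.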
NPC1 prom act = activates the NPC1 promoter. Huh7 NPC1 promoter luciferase reporter, 24 h. Potency, µM (top dose mostly 9.22 µM), most hits filed as activators. hit rate 2.4% among 320,000. AID 485313; note: nearly all actives have a fitted effect of over 60% in size
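NPC1 promoter–luciferase Huh7 cells; 24 h compound; luminescence.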
SMN2 splice up = increases expression of the SMN2 splice variant; Potency, µM (doses to about 46.1 µM), most hits filed as activators; HEK293 SMN2-luciferase splicing reporter, luminescence, 30-36 h; hit rate 2.8% among 210,000; note: nearly all actives have a fitted effect of over 55% in size
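HEK293 cells carry an SMN2 minigene-luciferase reporter in which exon 7 inclusion puts luciferase in frame. Cells were seeded at 2000 cells/well, attached for 10-12 hours, then exposed to compounds for 30-36 hours at 37C before ONE-Glo luminescence.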
Each line names hits and unclear results; the compound was inactive in the other large screens. Calls come from the whole dose curve; as a rule, active = well fitted curve in the direction sought with a large enough effect; inconclusive = small, poorly fitted or top-dose-only effect, or another doubt; inactive = no such curve, though single readings can be large; an effect the other way counts as inactive or inconclusive.

COc1ccc(-c2cc(=O)c3ccccc3o2)cc1	Rab9 promoter act 2µM, FLuc modulator 6µM, ELG1 DNA repair inconclusive, ELG1 genotoxic 21µM, NPC1 prom act 2.5µM, SMN2 splice up 10µM
CCN(C[C@H]1N[C@@](C)(C(=O)OC)[C@H]2C(=O)N(Cc3ccccc3)C(=O)[C@@H]12)C(=O)Nc1ccc(Cl)cc1	none (no result: Rab9 promoter act, FLuc modulator, NPC1 prom act, SMN2 splice up)
O=C1N[C@H](Cc2ccccc2)COC(=O)[C@@H](Cc2ccc(F)cc2)CC/C=C/C[C@H]1CC(=O)N(CCO)Cc1ccccc1	ELG1 DNA repair 21µM (no result: Rab9 promoter act, FLuc modulator, NPC1 prom act, SMN2 splice up)
O=C(Cc1ccccc1Cl)Nc1nc2ccccc2[nH]1	ELG1 DNA repair inconclusive (no result: SMN2 splice up)
CCCCc1c(O)nc2sc3cc(OC)ccc3n2c1=O	FLuc modulator 11µM, ELG1 DNA repair inconclusive, ELG1 genotoxic inconclusive
CS(=O)(=O)c1ccc(C(=O)Nc2cccc(-c3nc4ccccc4[nH]3)c2)cc1	FLuc modulator 23.9µM (no result: SMN2 splice up)
Cc1noc(C)c1S(=O)(=O)Nc1ccc2c(c1)C(=O)N([C@H](C)CO)C[C@H](C)[C@@H](CN(C)C(=O)NC1CCCCC1)O2	none (no result: Rab9 promoter act, FLuc modulator, NPC1 prom act, SMN2 splice up)
COc1cc(OC)cc(N(C(=O)CNC(=O)c2cccs2)C(C(=O)NCC2CCCO2)c2ccccc2)c1 (stereo not drawn)	none (no result: SMN2 splice up)
COc1ccc(Nc2cc(C(=O)NCc3ccccc3OC)c3ccccc3n2)cc1	FLuc modulator 10.7µM (no result: Rab9 promoter act, ELG1 DNA repair, ELG1 genotoxic, NPC1 prom act, SMN2 splice up)
O=C(NOCc1ccccc1)c1ccc([N+](=O)[O-])cc1	Rab9 promoter act 1.3µM, FLuc modulator 3.8µM, ELG1 DNA repair inconclusive, ELG1 genotoxic inconclusive, NPC1 prom act inconclusive (no result: SMN2 splice up)
CCCn1c(N)c(N2CCCCC2)c(=O)n(CC(=O)Nc2cccc(S(=O)(=O)N(C)C)c2)c1=O	none (no result: Rab9 promoter act, FLuc modulator, NPC1 prom act, SMN2 splice up)
CN(C)c1ccc(/C=C(\NC(=O)c2ccccc2)C(=O)NCCN2CCOCC2)cc1	none (no result: SMN2 splice up)
C=CCn1c(=O)c2c(nc3n2CCCN3Cc2ccccc2)n(C)c1=O	none (no result: SMN2 splice up)
CCCNC(=O)c1ccc2c(c1)nc1n2CCCCC1	FLuc modulator 17µM (no result: Rab9 promoter act, ELG1 DNA repair, ELG1 genotoxic, NPC1 prom act, SMN2 splice up)
COc1ccc(N2CCN(C(=O)c3cc4c(C)nc5ccccc5c4o3)CC2)cc1	ELG1 DNA repair inconclusive (no result: SMN2 splice up)
O=c1cc(-c2ccc(O)cc2)oc2ccccc12	Rab9 promoter act inconclusive, FLuc modulator 11µM, ELG1 DNA repair inconclusive, ELG1 genotoxic inconclusive, NPC1 prom act inconclusive, SMN2 splice up inconclusive
COc1ccc(/C=N/NC(=O)CCn2c3ccccc3c3ccccc32)cc1O	FLuc modulator 11µM
O=C(O)c1cccc(NC(=O)c2cn(-c3ccccc3)nc2-c2ccncc2)c1	FLuc modulator 17µM
CN(C)/C=N/c1ncc(C(=O)c2ccc(Cl)cc2Cl)s1	none
CC(C)c1ccc(-n2c(-c3ccccc3)c[n+]3c2CCc2ccccc2-3)cc1	ELG1 DNA repair 2.3µM
COCC(C)NC(=O)CSc1nc2ccccc2c(=O)n1CCc1ccc(S(N)(=O)=O)cc1 (stereo not drawn)	ELG1 DNA repair inconclusive (no result: SMN2 splice up)
Cc1ccccc1OCC(=O)Nc1cccc(NC(=O)c2ccco2)c1	Rab9 promoter act inconclusive, FLuc modulator 10.7µM
CCC(C(=O)Nc1cccc(Cl)c1C)n1nc(C)c2sc3ccccc3c2c1=O (stereo not drawn)	FLuc modulator 10.7µM (no result: Rab9 promoter act, ELG1 DNA repair, ELG1 genotoxic, NPC1 prom act, SMN2 splice up)
COc1ccccc1-c1cc2nc(C)cc(C)n2n1	FLuc modulator 15.1µM, ELG1 genotoxic inconclusive (no result: SMN2 splice up)
CCOc1cc(N2CCOCC2)c(OCC)cc1NC(=O)COc1cccc(CC)c1	ELG1 DNA repair 23.1µM (no result: SMN2 splice up)
CC(OC(=O)c1ccc(O)cc1)C(=O)Nc1cc(C(F)(F)F)ccc1Cl (stereo not drawn)	ELG1 DNA repair inconclusive (no result: SMN2 splice up)
O=C(CNC(=O)c1ccccc1)N/N=C/c1ccc([N+](=O)[O-])s1	ELG1 DNA repair 6.5µM
CCOC(=O)C(=CNc1ccc2c(c1)CCN2C(C)=O)C(=O)OCC	FLuc modulator 12µM (no result: SMN2 splice up)
CCCCN1C(=O)C(O)(c2c[nH]c3ccccc23)c2cc(Br)ccc21 (stereo not drawn)	none (no result: Rab9 promoter act, ELG1 DNA repair, ELG1 genotoxic, NPC1 prom act)
